Pf Dd2 growth: inhibitors of Plasmodium falciparum Dd2 growth; 120,000 compounds, 4.3% hits; AID 1347417; P. falciparum Dd2 growth, SYBR Green, 72 h; Potency, µM (top dose mostly 28.9 µM), inactives show top-dose activity, negative = inhibition, hits mostly inhibitors; active means well fitted inhibition curve with a large enough effect;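 further: plate controls were DMSO vehicle for no effect and reference drug for full effect; nearly all actives have a fitted effect of over 65% in size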
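Readout: SYBR Green fluorescence, 485 nm excitation, 535 nm emission, after ~16 h lysis at 37C. Before that, Dd2-infected red cells (2.5% hematocrit) grew 72 h with compound, 29 uM top final concentration.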
Numbers without * were called inactive; i = inactive; [ ] = another dose, or the depositor's remark. Shown is part of a subset that was picked to be rich in hits. Potency means the concentration at half of the fitted maximal effect.

SMILES	Pf Dd2 growth
COc1ccc(NC(=O)[C@@H]2C[C@H](c3ccc(F)cc3)N([S+](=O)([O-])C3CC3)C2)cc1OC	i
COc1cc(Nc2nc(-c3ccccc3)no2)cc(OC)c1OC	-4%
CC1(C)N=C(c2ccccc2)C(=O)N1CC(=O)N1CCN(c2ccccc2)CC1	i
CC(C)c1ccc(NC(=O)Cn2c(=O)n(Cc3nc(-c4ccccc4)no3)c(=O)c3cc4c(cc32)OCO4)cc1	-8%
Cc1ccc(CNC(=O)c2ccc3nc(N4CCCCC4)sc3c2)cc1	-8%
NC(=O)C1(C(=O)N2CCc3cc(S(=O)(=O)Nc4cccnc4)ccc3C2)CC1	3%
CC(CNC(=O)c1noc(-c2ccc(F)cc2)n1)c1ccccc1 (centres undefined)	i
c1cc2cc(Nc3cnc4ccc(N5CCOCC5)nn34)ccc2[nH]1	i
COc1cccc(S(=O)(=O)N2CCN(C3CCN(CCC(C)C)C3=O)CC2)c1 (centres undefined)	-29%
Cc1cnc2c(Cl)c(C(=O)N[C@@H]3COCC[C@@H]3OCC3CC3)nn2c1	-11%
O=C(N[C@@H]1CNC[C@H]1O)C1CCN(c2nc(-c3ccccc3)nc3c2CCC3)CC1	-8%
COc1cc(CNC(=O)c2nc(C(O)c3ccccn3)oc2C)cc(OC)c1 (centres undefined)	-3%[44.1 µM]
CCc1cc(=O)n(CC(=O)N2CCN(c3ccccc3F)CC2)c(N2CCOCC2)n1	7.9µM*
COc1ccc(-c2ccc3c(c2)C(=O)N2CCN(C(=O)CC(C)(C)C)C[C@@H]2C(=O)N3)cc1	i
O=C(Nc1ccc(Cl)c(C(F)(F)F)c1)c1ccc2c(c1)CCN2S(=O)(=O)c1ccccc1	8.9µM*
COc1ccc(CNC(=O)[C@@H]2CCC[C@@H](NCc3cccc(Cl)c3)CN(C)C(=O)C2)cc1	i
O=C(N[C@@H]1CN(Cc2ccc(Cl)c(F)c2)C[C@H]1CO)C1CCC1	-27%
COCc1nnc2n1CCC(NC(=O)c1ccoc1)CC2 (centres undefined)	24%
Cc1ccc(CNC(=O)c2cccn2-c2nnc(N3CCCC3)s2)cc1	i
CC1(C)CC(NC(=O)Cn2nc3c(cc2=O)CCCCC3)CCO1 (centres undefined)	2%
COCC1CN(C(C)=O)CC12CCN(S(=O)(=O)c1cccs1)CC2 (centres undefined)	-5%
CS(=O)(=O)c1ccc(OCC2(CNCc3cccc(C(F)(F)F)c3)C[C@@H](O)[C@@H](O)C2)cc1 (some centres undefined)	i
CCN(CC)C(=O)C[C@@H]1CCNC[C@@H]1Cc1cc(-c2ccccn2)on1	-17%[44.1 µM]
CC1CCc2c(sc(NC(=O)c3ccccc3)c2C(=O)Nc2ccccc2)C1 (centres undefined)	13µM*
COc1cccc(NC(=O)Nc2cc(-c3cn4cccnc4n3)ccc2C)c1	i
SMILES	Pf Dd2 growth
CC(=O)N1CCCC2(C1)CN(C)c1ccc(C(=O)NC(C)C)cc12 (centres undefined)	17%[44.1 µM]
COc1ccc(-c2c(C)c3ccc(O)c(CN4CCCC4)c3oc2=O)cc1	3.2µM*
CC1=C(C(=O)Nc2ccc(C)cc2C)C(c2ccc(Cl)cc2)n2nc(C(=O)OC(C)C)nc2N1 (centres undefined)	-5%
CN(CCO)c1ccc(C(=O)N2CCC(Oc3cccnc3)CC2)cn1	-28%
COC(=O)c1ccc2nc(CO[C@H]3CN(Cc4ccc5ccccc5n4)C[C@H]3F)[nH]c2c1	8.9µM*
COc1ccc(-c2nn(-c3ccccc3)cc2CN2CCN(C)C(C)C2)c(F)c1 (centres undefined)	11µM*
Cc1ccc(-c2nc3ccccc3s2)cc1NC(=O)COc1ccccc1	13%
COc1cc(-c2nc(-c3c(C)noc3C)cc3[nH]c(C)cc23)ccn1	i
C=CCN1CCN(C(=O)C2CCCN(Cc3ccncc3)CCC(=O)NCC2)CC1 (centres undefined)	21%
CC(C)(NC(=O)c1cccs1)C(=O)N[C@@H]1CCOC[C@H]1OCC1CCC1	-3%
CC(C)c1ccc(CNC(=O)c2ccc(CN3C(=O)NC4(CCOCC4)C3=O)cc2)cc1	-2%
COCCN(CC1CC1)C(=O)c1ccc2nc(-c3ccc(F)cc3)cn2c1	-15%
Cc1oc2c(c1C(=O)NCCc1ccncc1)CN(C)CC2	-19%
COc1ccc(-c2nnc3n2CCN(C(C)=O)C3)cc1	0%[44.1 µM]
O=C(NCCCN1CCN(c2ccccc2F)CC1)c1cc2c(Cl)nc3ccccc3c2s1	2.8µM*
CC(=O)c1cc(CN2CCCC(C(=O)c3cccc(OC(C)C)c3)C2)cs1 (centres undefined)	-13%
NCCC(=O)N1Cc2ccccc2CC2(CCCCN2CC2CCNCC2)C1 (centres undefined)	18%
COc1cccc(N2CCN(C(=O)C3CCCN(Cc4cccnc4)CCC(=O)NCC3)CC2)c1 (centres undefined)	4µM*
O=C(Nc1ccc2c(c1)OCCO2)N1CCCC(Cc2noc(-c3ccncc3)n2)C1 (centres undefined)	i
CCOc1ccc(C2=C(C(C)=O)Sc3nnc(C)n3N2C(C)=O)cc1	1.1µM*
CC1Oc2ccc(NS(=O)(=O)c3ccc(Cl)cc3)cc2CN(Cc2ccccc2F)C1=O (centres undefined)	-17%
Cc1cc(CN2CCN(C(=O)CNC3CC3)CC(C(=O)O)C2)on1 (centres undefined)	-2%
COc1ccc(N2CCN(C(=O)c3cc(S(=O)(=O)N4CCCCCC4)cn3C)CC2)cc1	-20%
Cc1ccc(NC(=O)C(=O)NCC(c2cccnc2)N2CCOCC2)cc1Cl (centres undefined)	-12%
CCOc1ccccc1CNC(=O)[C@@H]1CN(S(C)(=O)=O)C[C@H]1c1ccncc1	2%
SMILES	Pf Dd2 growth
COc1ccc(-c2noc([C@@H]3Cc4nc[nH]c4CN3C(=O)NC3CCCCC3)n2)cc1	13µM*
COc1ccc(-c2cn3c(n2)sc2cc(C(=O)Nc4cccc(OC)c4)ccc23)cc1	-4%
COc1ccc(C(=O)N2CCN3C(=O)c4cc(-c5ccc(Cl)cc5)ccc4NC(=O)[C@@H]3C2)cc1	6.3µM*
Cc1cc(F)ccc1-c1cccc(COc2cnc3c(ccn3CC(=O)O)c2)c1	i
COc1ccc(-c2nn(-c3ccccc3)cc2C(=O)Nc2ccccc2OC)cc1	i
O=C(NCc1ccc(F)cc1)c1csc(N2CCN(c3ccccc3F)CC2)n1	i
COc1ccc(N2CC(C(=O)N(C)CCc3noc(C)n3)CC2=O)cc1Cl (centres undefined)	4%
C[S+](=O)([O-])N1Cc2ccccc2CC2(CCN(CC3CCNC3)CC2)C1 (centres undefined)	16%
Cc1nc2ccccc2n1CCc1nc2c3ccccc3nc(SCC(=O)Nc3cccc(C(F)(F)F)c3)n2n1	i
CC(CCc1ccccc1)NC(=O)Cn1ccn2nc3c(c2c1=O)CCCC3 (centres undefined)	-18%
O=C(NCc1ccco1)[C@@H]1Cc2nc[nH]c2CN1Cc1cccs1	i
Cc1ccc(Cl)cc1NC(=O)CN1C(=O)NC2(CCCCC2)C1=O	3%
COc1cccc(CN2C[C@H]3[C@H](C2)[S+](=O)([O-])C(C)(C)C(=O)N3Cc2ccccc2)c1	9%[44.1 µM]
Cc1ccc(-c2cccc(CN)c2)cc1Cl	11µM*
Cc1ccc(C)c(N2CCN(c3nc4ccc(C(=O)c5ccccc5)cc4n4cnnc34)CC2)c1	-11%
